Data on one molecule can be found in the supplement of paper PMC8728848.

Common to all, as to experiment: glycan array binding signal (z-score within array); higher = stronger binding
What all share (details): glycan notation: IUPAC condensed, linker removed

Experiment [1] deals with Fuc(a1-2)Gal(b1-3)GalNAc(b1-3)Gal(a1-4)Gal(b1-4)Glc. The procedure, abridged:
(§1)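 Columns mapping to the same glycan were averaged after glycan names were converted to IUPAC-condensed notation. The data come from 3228 arrays in the Consortium for Functional Glycomics database, limited to those with an available protein sequence. Binding is reported as a within-array Z-score averaged across arrays of one protein sequence and across linkers.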

The target of another experiment is Fuc(a1-2)GlcNAc. The procedure, abridged:
as §1

Another experiment deals with Gal(a1-6)Glc. The procedure, abridged:
as §1

In experiment [2] the target is Gal(b1-3)[Fuc(a1-4)]GlcNAc(b1-3)Gal(b1-4)[Fuc(a1-3)]GlcNAc. The procedure, abridged:
as §1

The target in another experiment is Gal(b1-4)Glc6S. An outline of the steps: as §1
The target of experiment [3] is Gal(b1-4)GlcNAc(b1-3)Gal(b1-4)Glc. The procedure, abridged:
as §1

For another experiment, the target named is Glc(a1-4)Glc. The procedure, abridged:
as §1

The target of another experiment is Glc(a1-6)Glc(a1-6)Glc. An outline of the steps:
as §1

In a further experiment the target is Glc(b1-4)Glc. An outline of the steps:
as §1

Experiment [4] deals with GlcNAc(a1-3)Gal(b1-4)GlcNAc. The procedure, abridged:
as §1

In experiment [5] the target is GlcNAc(b1-4)GlcNAc(b1-4)GlcNAc. An outline of the steps: as §1
In experiment [6] the target is Man(a1-2)Man(a1-2)Man(a1-6)[Man(a1-3)]Man. An outline of the steps: as §1
In experiment [7] the target is Neu5Ac(a2-3)Gal(b1-4)[Fuc(a1-3)]GlcNAc. The procedure, abridged: as §1
Experiment [8] deals with Neu5Ac(a2-3)Gal(b1-4)[Fuc(a1-3)]GlcNAc(b1-3)Gal(b1-4)[Fuc(a1-3)]GlcNAc(b1-3)Gal(b1-4)[Fuc(a1-3)]GlcNAc. The procedure, abridged:
as §1

The next experiment has as its target Neu5Ac(a2-3)GalNAc. An outline of the steps:
as §1

The target of experiment [9] is Neu5Ac(a2-6)Gal(b1-4)GlcNAc(b1-3)Gal(b1-4)GlcNAc. The procedure, abridged: as §1
The target in experiment [10] is Neu5Ac(a2-6)Gal(b1-4)GlcNAc(b1-3)Gal(b1-4)[Fuc(a1-3)]GlcNAc(b1-3)Gal(b1-4)[Fuc(a1-3)]GlcNAc. An outline of the steps:
as §1

Experiment [11] addresses Neu5Ac(a2-8)Neu5Ac(a2-8)Neu5Ac. An outline of the steps: as §1

Only a selection was taken, and the strongest signals are over-represented in it overall.

B1: FaeGad (Escherichia coli) (protein)
chain: WMTGDFNGSVDIGGSITADDYRQKWEWEVGTGLNGFGSVLNDLTNGGTKLTITVTGNKPILLGRTKEAFATPVTSGVDGIPHIAFTDYEGASVELRNPDGETEKGLTYFVLPMKNAEGTKVGSVKVNASYAGALGRGGVTSADGELMSLFAEGSHAIFYGGLPTNVKNSELKGGSAAAARTELFGSLSKNDILGQIQRVNANITSLVNVPGSFNENMAYTDGSVVSVAYALGIANGQTIEATFNQAVTTSTQWSAPLNVAITYY
Take B1: the “glycan array binding signal (z-score)” value in experiment [1] was -0.404; in the experiment with Fuc(a1-2)GlcNAc, -0.247; with Gal(a1-6)Glc, 0.615; in experiment [2] it was 0.979; in the experiment with Gal(b1-4)Glc6S, 0.601; in experiment [3], 0.629. Besides, the “glycan array binding signal (z-score)” value in the experiment with Glc(a1-4)Glc was determined as 9.55; with Glc(a1-6)Glc(a1-6)Glc, 10.2; with Glc(b1-4)Glc, 3.57; in experiment [4] it was 0.188; in experiment [5], 0.137; in experiment [6], 1.83. Besides, the “glycan array binding signal (z-score)” value was -0.45 in experiment [7]; -0.187 in experiment [8]; -0.452 in the experiment with Neu5Ac(a2-3)GalNAc; -0.289 in experiment [9]; -0.414 in [10]; -0.377 in experiment [11].
